Measured values: PubChem BioAssay (NCATS)
Results filed as inconclusive are left out. A call without a number means that no potency is given here. Calls of active or inactive are those of the source. The call rests on the fitted dose curve.

test system: not listed separately; assay: qHTS assay for small molecule agonists of retinoid X receptor alpha signaling (AID 588544); settings: HEK293T RXRa-UAS-bla, beta-lactamase reporter, 18 h; 530 nm emission

Which max response does the source give for `COC(=O)N(OC)c1ccccc1COc1ccn(-c2ccc(Cl)cc2)n1` here?
Its max response is -23.9%.

With `O=C(O)[C@@H]1[C@H](C(=O)O)[C@@]2(Cl)C(Cl)=C(Cl)[C@]1(Cl)C2(Cl)Cl` as the compound, how does the max response read?
Its max response is -1.73%.

For `CCCCCCCCCCCCN(C)C`, which max response is on record?
Its max response is -10.4%.

Which max response does the source give for `CSC1=N[C@@](C)(c2ccccc2)C(=O)N1Nc1ccccc1` here?
Its max response is 25.5%.

target: Retinoic acid receptor RXR-alpha (Homo sapiens) (UniProt P19793); assay: as above; settings: HEK293T RXRa-UAS-bla, beta-lactamase reporter, 18 h; series mostly up to 76.7 µM
Sequence (P19793 whole entry, looked up): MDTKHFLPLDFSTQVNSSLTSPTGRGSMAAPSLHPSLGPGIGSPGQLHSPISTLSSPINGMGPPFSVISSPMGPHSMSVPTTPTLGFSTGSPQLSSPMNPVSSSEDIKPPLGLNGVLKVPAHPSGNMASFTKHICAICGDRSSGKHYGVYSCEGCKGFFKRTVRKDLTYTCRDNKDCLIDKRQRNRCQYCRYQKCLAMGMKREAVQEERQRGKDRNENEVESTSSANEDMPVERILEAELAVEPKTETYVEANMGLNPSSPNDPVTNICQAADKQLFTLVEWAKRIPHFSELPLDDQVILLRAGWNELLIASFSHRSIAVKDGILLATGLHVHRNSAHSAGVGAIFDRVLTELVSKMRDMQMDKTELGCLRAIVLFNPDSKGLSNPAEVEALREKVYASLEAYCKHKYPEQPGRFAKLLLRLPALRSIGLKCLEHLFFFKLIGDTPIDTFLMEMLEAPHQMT

With `COC(=O)N(OC)c1ccccc1COc1ccn(-c2ccc(Cl)cc2)n1` as the compound, how does the Potency read?
The Potency was “inactive”.

With `O=C(O)[C@@H]1[C@H](C(=O)O)[C@@]2(Cl)C(Cl)=C(Cl)[C@]1(Cl)C2(Cl)Cl` as the compound, how does the Potency read?
Its Potency is “inactive”.

Which Potency does the source give for `CCCCCCCCCCCCN(C)C` here?
Its Potency is “inactive”.

Which Potency does the source give for `CSC1=N[C@@](C)(c2ccccc2)C(=O)N1Nc1ccccc1` here?
The Potency was “inactive”.

target: Thyroid hormone receptor beta (Homo sapiens) (UniProt P10828); assay: qHTS assay for small molecule agonists of thyroid hormone receptor beta signaling (AID 588545); settings: TR-UAS-bla GripTite HEK 293, beta-lactamase ratio, agonist mode, 18 h; series mostly up to 76.7 µM
Outline: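 TR-UAS-bla GripTite HEK 293 cells (2500/well, medium with 2% charcoal/dextran FBS) were treated in agonist mode for 18 h at 37 C, titrated. Beta-lactamase was read by CCF4 ratio after 2 h; normalized to 10 nM T3 (100%) and DMSO, Hill-fitted for EC50 and efficacy.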

Sequence of Thyroid hormone receptor beta (Homo sapiens) (P10828 whole entry, looked up): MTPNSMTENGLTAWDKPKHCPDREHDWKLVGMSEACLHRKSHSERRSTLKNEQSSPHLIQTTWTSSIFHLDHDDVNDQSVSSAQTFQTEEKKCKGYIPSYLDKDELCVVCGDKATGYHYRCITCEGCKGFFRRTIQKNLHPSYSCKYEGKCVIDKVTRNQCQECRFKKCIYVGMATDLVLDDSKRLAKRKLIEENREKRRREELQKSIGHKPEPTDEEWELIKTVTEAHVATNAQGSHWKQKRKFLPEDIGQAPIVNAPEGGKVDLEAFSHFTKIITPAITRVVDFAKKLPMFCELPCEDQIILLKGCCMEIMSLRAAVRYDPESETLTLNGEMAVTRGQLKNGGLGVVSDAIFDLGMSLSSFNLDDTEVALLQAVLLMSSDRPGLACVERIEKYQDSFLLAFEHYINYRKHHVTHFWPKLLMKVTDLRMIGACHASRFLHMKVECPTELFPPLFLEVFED

With `Fc1ccc(Oc2ccnc3cc(Cl)cc(Cl)c23)cc1` as the compound, how does the Potency read?
Its Potency is “inactive”.

Which Potency does the source give for `COC(=O)N(OC)c1ccccc1COc1ccn(-c2ccc(Cl)cc2)n1` here?
The Potency was “inactive”.

Which Potency does the source give for `CC[C@H]1CCCC(O[C@H]2CC[C@H](N(C)C)[C@@H](C)O2)[C@@H](C)C(=O)C2=C[C@@H]3[C@@H](C=C[C@@H]4C[C@@H](O[C@@H]5O[C@@H](C)[C@H](OC)[C@@H](OC)[C@H]5OC)C[C@@H]34)[C@@H]2CC(=O)O1` (stereo partly drawn) here?
The Potency was “inactive”.

For `O=C(O)[C@@H]1[C@H](C(=O)O)[C@@]2(Cl)C(Cl)=C(Cl)[C@]1(Cl)C2(Cl)Cl`, which Potency is on record?
Its Potency is “inactive”.

Which Potency does the source give for `CCCCCCCCCCCCN(C)C` here?
Its Potency is “inactive”.

With `CCOP(=S)(OCC)SCn1nnc2ccccc2c1=O` as the compound, how does the Potency read?
Its Potency is “inactive”.

Which Potency does the source give for `CSC1=N[C@@](C)(c2ccccc2)C(=O)N1Nc1ccccc1` here?
The Potency was “inactive”.

For `CCC[CH2][Sn]([Cl])([Cl])[CH2]CCC`, which Potency is on record?
The Potency was “inactive”.

Which Potency does the source give for `CC(c1ccc(O)cc1)(c1ccc(O)cc1)c1ccc(O)cc1` here?
Its Potency is “inactive”.

Which Potency does the source give for `CCC[CH2][Sn]1([CH2]CCC)[O]C(=O)C=CC(=O)[O]1` here?
The Potency was “inactive”.

For `CCC(C)c1cc([N+](=O)[O-])cc([N+](=O)[O-])c1O` (stereo not drawn), which Potency is on record?
The Potency was “inactive”.

With `O=P(Oc1ccccc1)(Oc1ccccc1)Oc1ccccc1` as the compound, how does the Potency read?
Its Potency is “inactive”.

test system: not listed separately; assay: qHTS assay for small molecule antagonists of retinoid X receptor alpha signaling (AID 588546); settings: HEK293T RXRa-UAS-bla, beta-lactamase ratio, antagonist mode; measured here: W530 green channel, cytotoxicity proxy;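 further: cells stimulated with 9-cis-retinoic acid as agonist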
Outline: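 Beta-lactamase reporter inhibition, read as CCF4 fluorescence ratio (ex 405, em 460/530 nm) after 2 h at RT. HEK293T UAS-bla cells, 2500/well, were stimulated with 9-cis-RA at 500 or 100 nM final alongside test compound for 18 h at 37 C.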

With `Fc1ccc(Oc2ccnc3cc(Cl)cc(Cl)c23)cc1` as the compound, how does the max response read?
Its max response is 20.3%.

For `COC(=O)N(OC)c1ccccc1COc1ccn(-c2ccc(Cl)cc2)n1`, which max response is on record?
Its max response is -0.714%.

Which max response does the source give for `CCCCCCCCCCCCN(C)C` here?
Its max response is 1.32%.

Which max response does the source give for `CCOP(=S)(OCC)SCn1nnc2ccccc2c1=O` here?
The max response was 30.8%.

With `CCC[CH2][Sn]([Cl])([Cl])[CH2]CCC` as the compound, how does the max response read?
Its max response is 25.9%.

With `CC(C)N(C(=O)SCC(Cl)=C(Cl)Cl)C(C)C` as the compound, how does the max response read?
Its max response is 9.5%.

Which max response does the source give for `CCC(C)c1cc([N+](=O)[O-])cc([N+](=O)[O-])c1O` (stereo not drawn) here?
Its max response is -3.63%.

For `O=P(Oc1ccccc1)(Oc1ccccc1)Oc1ccccc1`, which max response is on record?
Its max response is 0.157%.
